Results from the supplement of paper PMC6555819.

Experiments:
Test in all cases: PBM binding z-score (relative to random genomic background probes); higher = stronger binding; sequences stand for … in GC…GCGATTGACAGCGTAGAATGAAGG
[1] = test system: FXR:RXRa (NR concentration 270 nM, RXRa partner concentration 90 nM)
How it was run: (§1)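 Binding z-scores take random background probes as their reference. They come from custom Agilent 4×180K protein-binding microarrays incubated 1 h with ligand-free nuclear receptor dimers, with antibodies against each partner (one per run) detecting binding. Scanned fluorescence was regression-normalized.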

[2] = test system: LXRa:RXRa (NR concentration 270 nM, RXRa partner concentration 90 nM)
How it was run: as §1

[3] = test system: LXRa homodimer (NR concentration 270 nM)
How it was run: as §1

[4] = test system: LXRb:RXRa (NR concentration 270 nM, RXRa partner concentration 90 nM)
How it was run: as §1

[5] = test system: LXRb homodimer (NR concentration 270 nM)
How it was run: as §1

[6] = test system: PPARa:RXRa (NR concentration 270 nM, RXRa partner concentration 90 nM)
How it was run: as §1

[7] = test system: PPARg:RXRa (NR concentration 180 nM, RXRa partner concentration 90 nM)
How it was run: as §1

[8] = test system: PPARg:RXRa 270nM:90nM, anti-RXR (NR concentration 270 nM, RXRa partner concentration 90 nM)
How it was run: as §1

[9] = test system: PPARg:RXRa 30nM:10nM, anti-RXR (NR concentration 30 nM, RXRa partner concentration 10 nM)
How it was run: as §1

[10] = test system: PPARg:RXRa 90nM:30nM, anti-RXR (NR concentration 90 nM, RXRa partner concentration 30 nM)
How it was run: as §1

[11] = test system: PPARg:RXRa DBDmut IVT, anti-RXR (DBD mutation: RXRa K156A/R161A, NR concentration 270 nM, RXRa partner concentration 90 nM)
How it was run: as §1

[12] = test system: PPARg:RXRa IVT, anti-PPARg (NR concentration 270 nM, RXRa partner concentration 90 nM)
How it was run: as §1

[13] = test system: PPARg DBDmut:RXRa IVT, anti-PPARg (DBD mutation: PPARg1 K132A/R137A, NR concentration 270 nM, RXRa partner concentration 90 nM)
How it was run: as §1

[14] = test system: PPARg DBDmut IVT, anti-PPARg (DBD mutation: PPARg1 K132A/R137A, NR concentration 270 nM)
How it was run: as §1

[15] = test system: PPARg homodimer (NR concentration 180 nM)
How it was run: as §1

[16] = test system: PXR:RXRa (NR concentration 270 nM, RXRa partner concentration 90 nM)
How it was run: as §1

[17] = test system: PXR homodimer (NR concentration 270 nM)
How it was run: as §1

[18] = test system: RARa:RXR (NR concentration 270 nM, RXRa partner concentration 90 nM)
How it was run: as §1

[19] = test system: RARa homodimer (NR concentration 270 nM)
How it was run: as §1

[20] = test system: RARb:RXRa (NR concentration 270 nM, RXRa partner concentration 90 nM)
How it was run: as §1

Sequence	PBM binding z-score [1]	PBM binding z-score [2]	PBM binding z-score [3]	PBM binding z-score [4]	PBM binding z-score [5]	PBM binding z-score [6]	PBM binding z-score [7]	PBM binding z-score [8]	PBM binding z-score [9]	PBM binding z-score [10]	PBM binding z-score [11]	PBM binding z-score [12]	PBM binding z-score [13]	PBM binding z-score [14]	PBM binding z-score [15]	PBM binding z-score [16]	PBM binding z-score [17]	PBM binding z-score [18]	PBM binding z-score [19]	PBM binding z-score [20]
TAGCCTAGGTCATGCGGGCTAGTATAGTGTCGGC	3.65	2.96	0.103	1.54	-0.594	3.43	2.07	2.14	0.00724	0.957	1.62	2.81	-0.158	-0.27	0.331	1.07	-0.632	1.97	-0.868	3.86
ACTCGGCGGACAAAGGTCAGAGCTACGCCAGTGA	3.34	3.79	1.32	2.86	-0.304	4.34	4.89	5.97	3.53	5.74	0.148	2.33	-0.012	-0.434	1.79	3.41	0.0332	4.18	0.924	4.22
GCGCCTGGGGCAAAGCAGGTTACCATAAGGTTGG	0.19	-0.148	-0.679	-0.341	-1.26	0.474	0.0826	-0.405	-0.693	-0.771	0.355	-0.0318	-1.1	-1.44	-0.5	0.277	-0.671	0.359	-0.592	1.02
TCTCGGACGACACGAAAGGTCAGAGCTCGACATC	2.91	3.74	2.39	3.3	0.313	3.69	1.12	2.86	2.84	2.66	1.5	1.09	-0.234	0.0466	3.29	3.8	0.286	4.66	2.43	3.86
CCTTACGGGTCACTGACAGGTGATAGCATTTGGA	6.8	5.19	0.411	4.32	-0.315	5.68	4.86	4.97	1.83	4	3.73	3.99	0.64	-0.737	2.47	4.3	0.473	5.06	0.945	4.15
CGAACTAGGTCAAGGACATTGAATCTCCGCACGC	3.45	2.4	0.44	1.68	0.0209	4.43	7.54	6.28	4.19	6	8.24	7.84	1.49	0.731	1.29	1.56	0.252	2.12	0.87	3.98
CGTCCAAGGTCATAGGAGGTCAGTGGAGACAGAT	7.92	7.55	5.5	6.44	1.44	5.76	5.84	5.73	2.93	4.69	3.31	4.65	1.06	-0.0581	7.55	6.94	6.61	5.94	4.42	5.39
CCAGACAGGTGAGAAGGAAACTCAGCCTCGATTA	0.0152	-0.159	0.111	-0.146	-0.36	0.0665	0.519	0.482	-0.0162	0.249	1.07	0.281	0.656	-0.614	0.615	-0.158	0.143	0.0468	0.447	0.0743
TCTGCTAGGTCAGATGGTCAGCTAACGAGCTGCC	1.36	0.977	-0.468	0.356	-0.258	1.86	1.57	2.53	1.8	2.34	2.66	2.86	0.906	-0.32	0.276	0.315	-0.95	1.22	-1.27	3.32
GCTTGTAGATCAAGGTCAAGAAAGACTAAGCTAA	3.17	3.25	0.618	3.02	0.0549	3.91	1.86	3.04	0.697	2.12	2.14	2.87	0.431	-0.296	1.34	2.63	0.449	3.08	0.173	3.5
AGAATGAGGTTACCAAAGATCCGGGAAACGCTTG	1.58	2.04	-0.0971	1.33	-0.177	3.23	2.5	2.84	0.971	2.13	3.81	3.61	0.821	0.35	0.752	0.78	-0.0527	1.76	0.0139	2.05
ATCTCTAGGTAACCAAATTCAGTGAATGCCGAAC	0.306	0.196	0.385	0.283	0.743	0.476	0.6	0.634	0.182	0.59	3.66	2.72	0.888	0.995	0.658	0.0913	0.615	0.166	0.995	0.377
ACAGACAGGTGATGAAGGTAAGTCAGGCTATCAT	-0.11	-0.19	-0.349	-0.143	-0.155	0.0808	0.554	-0.245	-0.266	-0.536	0.134	0.289	0.49	-0.485	-0.00799	-0.348	-0.234	-0.203	0.26	0.27
CTCGAAAGGTCGGTTGAGGTGAGTTTACGGATAA	2.83	1.88	0.32	1.63	-0.184	2.69	-9.87e-05	1.12	0.0415	0.508	1.08	0.924	-0.565	-0.36	0.854	3.83	0.588	2.16	-0.143	3.09
